# Activity calls are given as the source filed them.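 The calls were made as follows, unless noted: active = inhibition at or above 50% at 10 µM; inactive = inhibition below 50%.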
# Legend:
# [1] = inhibitors of TNFa-induced NFkB p65 translocation, primary screen, imaging, HUVEC, MLSMR starter and 10KST1 sets (AID 438;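 active = inhibition above 20% together with a positive visual image hit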;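 also: compound added about 3h40 before a 20 min TNFalpha stimulation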;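 as to inhibition: signal is the nuclear over cytoplasmic p65 intensity ratio per well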); details: HUVEC TNFa-induced p65 nuclear translocation; cell count: measured here: nuclei count (cytotoxicity indicator), at 2.08 µM; inhibition: at 2 µM, stronger effect = higher value, 0% TNFa-plus-vehicle, 100% no-TNFa wells
# [2] = reduction of polyQ htt aggregates in cells – imaging, exon1htt(103Q)mCFP cells, high-content imaging, primary screen (AID 483;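 active = visual image review flags a hit and inhibition of aggregation exceeds 20%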;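 also: compound exposure lasted 3 days before fixation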;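 as to nuclei count: percent of the per-plate median nuclei count of sample wells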); details: exon1htt(103Q)mCFP cell line, aggregate imaging, at 2 µM; inhibition of aggregation: stronger effect = higher value; nuclei count: measured here: cell count, toxicity
# [3] = endothelial E-selectin expression blockers – imaging, HUVEC, immunofluorescence, MLSMR starter and 10KST1 sets, primary screen (AID 487;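 active = visually confirmed hit in the image check and inhibition above 20%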;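 as to inhibition: signal is fraction of cell area covered by stained E-selectin grains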;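 as to nuclei count: 100% = median nuclei count of all wells on the same plate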); details: HUVEC TNFalpha-induced E-selectin immunofluorescence imaging, at 2 µM; inhibition: stronger effect = higher value; nuclei count: measured here: cell number, toxicity
# [4] = target: Voltage-gated potassium channel subunit beta-2 (Rattus norvegicus) (UniProt P62483); experiment: inhibitors of rat Kvbeta2 reductase activity – biochemical, NADPH fluorescence, primary screen (AID 622;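 active = fluorescence slope higher than the sample average by over 3 SD, cut at about -0.22 in these data, passing the limit was not always enough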;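 also: slope of raw intensity against log time taken from 70 to 1610 s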); details: recombinant KvBeta, 4-cyanobenzaldehyde reduction, at 10 µM, stronger effect = higher value
# Voltage-gated potassium channel subunit beta-2 (Rattus norvegicus), sequence (P62483 whole entry, looked up): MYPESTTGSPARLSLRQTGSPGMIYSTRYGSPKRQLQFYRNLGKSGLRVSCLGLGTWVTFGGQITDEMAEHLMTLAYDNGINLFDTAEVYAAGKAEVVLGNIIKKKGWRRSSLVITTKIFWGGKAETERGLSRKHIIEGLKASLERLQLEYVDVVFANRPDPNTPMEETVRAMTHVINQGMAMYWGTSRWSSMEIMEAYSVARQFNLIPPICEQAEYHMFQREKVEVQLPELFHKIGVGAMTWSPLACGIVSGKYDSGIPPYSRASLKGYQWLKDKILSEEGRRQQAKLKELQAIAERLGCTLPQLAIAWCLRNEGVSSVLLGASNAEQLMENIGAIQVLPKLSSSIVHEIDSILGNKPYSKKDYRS
# [5] = target: Voltage-gated potassium channel subunit beta-2 (Rattus norvegicus) (UniProt P62483); experiment: enhancers of rat Kvbeta2 NADPH turnover – biochemical, NADPH fluorescence, primary screen (AID 623;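 active = NADPH fluorescence slope more negative than the mean of all samples by about 3 SD, 99.7% confidence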;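 also: fluorescence intensity change per second fitted from 20 to 320 s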); details: Recombinant KvBeta, NADPH fluorescence decrease slope, 10 min; at 10 µM; stronger effect = lower value
# [6] = target: Alpha-2C adrenergic receptor (Homo sapiens) (UniProt P18825); experiment: compounds altering alpha2C-coupled GIRK flux – cell-based, HEK293 alpha2C/GIRK1/2, thallium flux, primary screen (AID 624;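 active = fluorescence slope after compound addition differing from the mean of all screened samples at 99.7% confidence, in either direction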;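 also: slope of fluorescence ratio to pre-addition baseline per second over 15 to 24 s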); details: thallium flux BTC fluorescence, at 10 µM, actives lie on both sides
# Alpha-2C adrenergic receptor (Homo sapiens), sequence (P18825 whole entry, looked up): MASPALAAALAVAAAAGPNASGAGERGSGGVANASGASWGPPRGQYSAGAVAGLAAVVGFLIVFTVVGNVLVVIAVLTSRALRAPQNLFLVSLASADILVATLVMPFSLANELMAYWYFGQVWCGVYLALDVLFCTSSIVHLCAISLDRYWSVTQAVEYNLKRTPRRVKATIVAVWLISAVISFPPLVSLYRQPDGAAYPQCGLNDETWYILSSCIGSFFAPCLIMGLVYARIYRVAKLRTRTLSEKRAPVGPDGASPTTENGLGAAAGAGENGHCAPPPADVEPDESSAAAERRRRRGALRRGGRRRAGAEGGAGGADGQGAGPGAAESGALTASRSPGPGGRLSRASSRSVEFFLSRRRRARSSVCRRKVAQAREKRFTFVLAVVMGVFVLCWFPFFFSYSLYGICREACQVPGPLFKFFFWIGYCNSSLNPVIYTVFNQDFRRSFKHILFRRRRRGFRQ
# [7] = blockers of RIG-like receptor reporter activation – cell-based, Sendai virus stimulus, luciferase, 10K MLSCN set, TLR/RLR signaling modifier project, primary screen (AID 602276); details: HEK293 RL24 IRF3 luciferase reporter, at 10 µM, stronger effect = higher value;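 also: firefly luciferase from ISG56 promoter only with Renilla not read in this screen; 0% = Sendai virus plus DMSO and 100% = medium plus DMSO without virus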
# [8] = TLR3 IRF3 reporter activation blockers – cell-based, poly I:C stimulus, luciferase, 10K MLSCN set, primary screen (AID 602277;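 active = inhibition of the reporter signal at or above 50%; inactive = inhibition below 50%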); details: HEK293-TLR3 RL24 IRF3 luciferase reporter, at 10 µM, stronger effect = higher value
SMILES,cell count [1],inhibition [1],inhibition of aggregation [2],nuclei count [2],inhibition [3],nuclei count [3],fluorescence slope [4],NADPH fluorescence slope [5],slope [6],inhibition [7],inhibition [8]
Cc1ccc(-n2ncc3c(N4CCCC(C)C4)ncnc32)c(C)c1 (stereo not drawn),558,8% (inactive),10.5% (inactive),85.8%,3.1% (inactive),93.2%,-0.527 (inactive),-3.3e-05 (inactive),0.00664 (inactive),-57.7% (inactive),-125% (inactive)
COCc1nnc(NC(=O)c2ccc(S(=O)(=O)N(C)c3ccccc3)cc2)o1,716,2.4% (inactive),-2% (inactive),116%,-21% (inactive),107%,-0.575 (inactive),1.3e-05 (inactive),0.00656 (inactive),13.8% (inactive),7.35% (inactive)
Cc1ccc(-c2nn(-c3ccccc3)cc2CN(Cc2ccccc2)C(=O)CCC(=O)O)o1,329,7.1% (inactive),-24.5% (inactive),107%,-66.8% (inactive),120%,-0.429 (inactive),-2.6e-05 (inactive),0.00807 (inactive),12.8% (inactive),19.6% (inactive)
CCOc1ccc2nc(SCc3ccc(C(=O)OC)o3)[nH]c2c1,335,15.9% (inactive),16.9% (inactive),96.5%,-39.4% (inactive),112%,-0.546 (inactive),2e-06 (inactive),0.00497 (inactive),8.32% (inactive),-5.74% (inactive)
CCC1CCCCN1CCNS(=O)(=O)c1ccc2c(c1)oc(=O)n2C (stereo not drawn),809,1.8% (inactive),19.9% (inactive),97.2%,-92.7% (inactive),116%,-0.581 (inactive),-4.9e-05 (inactive),0.00605 (inactive),14.3% (inactive),39.8% (inactive)
O=C(COc1ccc(F)cc1Br)N1CCc2ccccc21,414,-7% (inactive),5% (inactive),105%,-49.2% (inactive),103%,-0.46 (inactive),9.7e-05 (inactive),0.0054 (inactive),-38% (inactive),-100% (inactive)
Cc1cc(C(=O)CSc2nnc(-c3ccco3)o2)c(C)n1CC1COc2ccccc2O1 (stereo not drawn),393,0% (inactive),15.2% (inactive),90.2%,-115% (inactive),105%,-0.516 (inactive),-2.2e-05 (inactive),0.00446 (inactive),9.81% (inactive),3.57% (inactive)
Cn1c(=O)c2c(nc(CN3CCN(Cc4ccccc4)CC3)n2Cc2cccc(Cl)c2)n(C)c1=O,488,-13.1% (inactive),6.5% (inactive),100%,10.1% (inactive),98%,-0.562 (inactive),-5.1e-05 (inactive),0.00606 (inactive),15.9% (inactive),48.7% (inactive)
N#Cc1cc2c(nc1SCC(=O)N1CCCCC1)CCCC2,220,5.5% (inactive),0.1% (inactive),90.1%,-46% (inactive),98.7%,-0.473 (inactive),4.2e-05 (inactive),0.00388 (inactive),-26.1% (inactive),-20.2% (inactive)
Cc1cc(-n2c(C)cc(C(=O)CSc3nnnn3-c3ccc(Cl)cc3)c2C)no1,415,4.2% (inactive),2.2% (inactive),94%,-55.8% (inactive),109%,-0.403 (inactive),-3.2e-05 (inactive),0.00589 (inactive),9.68% (inactive),13.2% (inactive)
CN(C)c1ccc(-c2nn3c(-c4ccc(Cl)cc4Cl)nnc3s2)cc1,321,2.6% (inactive),-10.5% (inactive),98.2%,42.5% (inactive),96.6%,-0.552 (inactive),-3.3e-05 (inactive),0.00528 (inactive),-25.6% (inactive),55.1% (active)
COc1ccccc1CNC(=O)Nc1cccs1,546,-6.3% (inactive),9.4% (inactive),118%,-30.8% (inactive),123%,-0.45 (inactive),8.3e-06 (inactive),0.0111 (inactive),-0.521% (inactive),-0.402% (inactive)
O=C(c1ccccc1Oc1nnnn1-c1ccccc1)N1CCOCC1,315,-0.9% (inactive),-13.9% (inactive),107%,-73.9% (inactive),113%,-0.269 (inactive),2e-05 (inactive),0.00699 (inactive),9.07% (inactive),21.2% (inactive)
CCOC(=O)N1CCN(S(=O)(=O)c2cc(Cl)ccc2Cl)CC1,357,5.2% (inactive),29.4% (inactive),95.3%,-221% (inactive),106%,-0.62 (inactive),-2.7e-05 (inactive),0.00556 (inactive),14.8% (inactive),18.5% (inactive)
CN1CCN(Cc2nc3c(c(=O)[nH]c(=O)n3C)n2CCc2ccccc2)CC1,632,7.4% (inactive),6.7% (inactive),99.2%,-34.7% (inactive),119%,-0.436 (inactive),-1.6e-05 (inactive),0.00646 (inactive),3.33% (inactive),39.3% (inactive)
CC1=CCC(C(C)(C)NC(=O)c2ccccc2)C/C1=N\O (stereo not drawn),313,2% (inactive),-4.5% (inactive),89.1%,-6.2% (inactive),120%,-0.624 (inactive),-1.5e-05 (inactive),0.00574 (inactive),17.1% (inactive),20.6% (inactive)
CC(=O)Nc1cccc(Oc2nc(C)cc(C)c2C#N)c1,950,4% (inactive),0.6% (inactive),111%,-87% (inactive),124%,-0.553 (inactive),-1.7e-05 (inactive),0.00763 (inactive),2.68% (inactive),22.3% (inactive)
CC1CCc2nn(CC(=O)NCCN3CCOCC3)cc2C1 (stereo not drawn),605,4% (inactive),-0.2% (inactive),94.5%,42.1% (inactive),97%,-0.612 (inactive),5.1e-06 (inactive),0.00648 (inactive),7.91% (inactive),24.3% (inactive)
CC(C)[C@H](NC(=O)OC(C)(C)C)c1nnc(SCC(=O)Nc2ccc(Br)cc2)o1,402,-6.7% (inactive),6.5% (inactive),107%,-13.2% (inactive),130%,-0.457 (inactive),2.2e-05 (inactive),0.00396 (inactive),2.98% (inactive),28.3% (inactive)
CCOC(=O)N1CCN(CCC(=O)c2ccc(Cl)cc2)CC1,533,-10.6% (inactive),-1.1% (inactive),116%,-30.8% (inactive),69.7%,-0.611 (inactive),-3.9e-05 (inactive),0.00547 (inactive),2.5% (inactive),2.89% (inactive)
CCCCOc1cc(=O)[nH]c(=O)[nH]1,379,11.7% (inactive),14.6% (inactive),84.2%,5.6% (inactive),89.2%,-0.383 (inactive),-5.2e-06 (inactive),0.00308 (inactive),10.4% (inactive),8.55% (inactive)
CCS(=O)(=O)N1CCC(C(=O)NC2CCCCCCC2)CC1,649,-9.4% (inactive),-9.5% (inactive),104%,-113% (inactive),128%,-0.378 (inactive),1.4e-05 (inactive),0.00549 (inactive),-13% (inactive),-6.47% (inactive)
COC(=O)CSC1=C(C#N)C(c2ccc(F)cc2)CC(=O)N1 (stereo not drawn),591,2.5% (inactive),-6.5% (inactive),91.8%,0.6% (inactive),91%,-0.542 (inactive),-3.8e-05 (inactive),0.00754 (inactive),10.2% (inactive),19.4% (inactive)
OC1(c2cccc(C(F)(F)F)c2)CCN(c2ccc(-c3ccccc3)nn2)CC1,853,4.3% (inactive),-13.4% (inactive),96.8%,-25.2% (inactive),106%,-0.456 (inactive),-4.5e-05 (inactive),0.00688 (inactive),-40.7% (inactive),-99% (inactive)
Cn1c(-c2ccccc2)cc(=O)c2ccccc21,419,-3.8% (inactive),2.5% (inactive),92.7%,-39.8% (inactive),118%,-0.457 (inactive),3.9e-05 (inactive),0.00556 (inactive),9.11% (inactive),16.3% (inactive)
Cc1c(NC(=O)C(C)OC(=O)c2cc3c4ccccc4n(C)c3s2)c(=O)n(-c2ccccc2)n1C (stereo not drawn),405,-1.3% (inactive),-35.1% (inactive),67.6%,-1.3% (inactive),107%,-0.481 (inactive),-3.8e-06 (inactive),0.0038 (inactive),25.6% (inactive),34.4% (inactive)
O=C(C1CCC(N2C(=O)C3CC=CCC3C2=O)CC1)N1CCCCC1 (stereo not drawn),257,22.4% (active),7.8% (inactive),80.1%,23.7% (inactive),97.6%,-0.356 (inactive),-5.2e-05 (inactive),0.00567 (inactive),5.96% (inactive),27.2% (inactive)
CCC1Oc2ccc(C)cc2N(CC(=O)NCCCN2CCCCC2CC)C1=O (stereo not drawn),651,-3.9% (inactive),26.7% (inactive),109%,-34.9% (inactive),101%,-0.41 (inactive),2.7e-05 (inactive),0.0055 (inactive),16.8% (inactive),38.8% (inactive)
